system: MILI (PIWIL2) piRISC loaded with L1MC piRNA (26 nt); assay: pre-steady-state target cleavage rate (min^-1); guide: L1MC piRNA 5'p-UAACUAAAUACUAUGCAAGCUGUAGG; MIWI and MILI are mouse PIWI proteins and EfPiwi is from a freshwater sponge; tags in brackets are library labels; higher = faster piRNA-guided slicing of the target; details: auxiliary factor: none (no GTSF1)
How it was run: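 At 33 °C in HEPES–potassium acetate buffer, a transcribed, DNA-blocked target RNA library […] was exposed for 0–8 or 0–960 min to 1 nM active affinity-purified piRISC carrying a single synthetic guide, with or without 500 nM GTSF1 partner protein. Uncleaved targets were sequenced and normalised to depth and to weakly complementary targets. With three trials pooled and k3 capped at 0.0001 min^-1, a burst-and-steady-state fit produced the pre-steady-state cleavage rate.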
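Further: 1 nM active piRISC with 0.1 nM target library at 33 °C single turnover.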

pre-steady-state target cleavage rate, < 0.0001:
UCCUGGAUGUCGAAGCAUAGUAAAAUCAAA [g9:g16:cont:t1A]
UCCUGGAUGUGCUUCCAUAGUAUUUAGAUA
UCCUGGAUCAGCUUGCAAUCUAUUUACAAA
UCCUGGAUGUCGAACGUUAGAUUUUAGUUA
